Screening results from PubChem BioAssay.
Shown are actives, neighbours in structure and some others; about 18% of the full set was active somewhere.
HepG2 viability – qHTS for Inhibitors of TGF-b: Cytotox Counterscreen | HepG2 CAGA-GFP viability, ATP luminescence, 18 h | Potency, µM (titrated, usually from 46.1 µM), hits mostly cytotoxic | 410,000 compounds, 0.76% hits
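HepG2 CAGA-GFP cells (1000/well, DMEM with 1% FBS) received compound, then TGF-beta at 500 pg/mL final, and were incubated 18 hours at 37 degrees C. Viability was read by CellTiter-Glo luminescence. Media-only wells were set as complete cell-killing and DMSO as no toxicity.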
TDP1 inh – qHTS Assay for Inhibitors of Tyrosyl-DNA Phosphodiesterase (TDP1). Tyrosyl-DNA phosphodiesterase 1 (Homo sapiens), Q9NUW8. recombinant TDP1, AlphaScreen DNA substrate cleavage. Potency, µM (top dose mostly 130 µM), actives largely listed as inhibitors. 350,000 compounds, 0.28% hits. AID 485290, 2010; note: nearly all actives have a fitted effect of over 40% in size
Target sequence (Q9NUW8 whole entry, looked up): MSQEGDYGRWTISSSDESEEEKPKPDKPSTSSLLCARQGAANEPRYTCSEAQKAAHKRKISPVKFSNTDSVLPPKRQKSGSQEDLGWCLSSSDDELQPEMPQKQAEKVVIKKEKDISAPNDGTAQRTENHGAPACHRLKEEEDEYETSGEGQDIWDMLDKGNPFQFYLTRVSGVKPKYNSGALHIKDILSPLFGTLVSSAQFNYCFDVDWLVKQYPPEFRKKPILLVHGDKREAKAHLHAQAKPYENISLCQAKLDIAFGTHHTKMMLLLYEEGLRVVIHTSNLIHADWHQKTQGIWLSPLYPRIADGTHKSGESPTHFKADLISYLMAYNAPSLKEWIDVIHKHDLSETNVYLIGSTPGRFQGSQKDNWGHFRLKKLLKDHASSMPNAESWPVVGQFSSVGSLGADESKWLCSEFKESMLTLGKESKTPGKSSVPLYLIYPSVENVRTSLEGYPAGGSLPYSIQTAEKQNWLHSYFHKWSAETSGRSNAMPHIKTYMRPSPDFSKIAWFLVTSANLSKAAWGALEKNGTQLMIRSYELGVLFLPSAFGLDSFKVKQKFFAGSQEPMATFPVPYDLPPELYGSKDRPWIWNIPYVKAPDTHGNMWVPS
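AlphaScreen read-out: signal falls as enzyme removes the 3' tyrosine-FITC from a 5'-biotinylated DNA oligo (15 nM, 5 min, RT). Enzyme was E. coli-made recombinant Tdp1 at 1 nM, exposed to compound for 15 min beforehand; beads 10 ug/ml, 10 min.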
DT40 TDP1 no CPT – qHTS for Inhibitors of human tyrosyl-DNA phosphodiesterase 1 (TDP1): qHTS in cells in absence of CPT; DT40 Tdp1-/- hTDP1 cells, no CPT, ATP luminescence, 48 h; Potency, µM (series often up to 46.2 µM), usual class: inhibitors; 420,000 compounds, 15% hits; note: nearly all actives have a fitted effect of over 55% in size
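Luminescent ATP content (CellTiter-Glo) served as the growth readout. Knockout chicken DT40 cells expressing human TDP1 were exposed to compounds without camptothecin for a minimum 48 hr at 37 °C.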
IL1B secr inh – qHTS for Inhibitors of Inflammasome Signaling: IL-1-beta AlphaLISA Primary Screen; THP-1 LPS/ATP IL-1B secretion, AlphaLISA, 16 h; stronger effect = lower value; activity change, % at 57.5 µM; 360,000 compounds, 4.7% hits; AID 743279, 2014; in the data active = activity change below about -50%; inconclusive = mostly about -30% to -49%
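THP-1 cells pretreated 1 hr with compounds (up to 57.5 uM final), then stimulated with LPS (250 ng/mL final) plus ATP (1.25 mM final); secreted IL-1B measured by AlphaLISA after 16 hr, decreased signal indicating inhibition.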
DT40 TDP1 CPT – qHTS for Inhibitors of human tyrosyl-DNA phosphodiesterase 1 (TDP1): qHTS in cells in presence of CPT. chicken DT40 Tdp1-/-;hTDP1 cells + 20 nM CPT, ATP luminescence, 48 h. Potency, µM (titrated, usually from 46.2 µM), usual class: inhibitors. 420,000 compounds, 12% hits; note: nearly all actives have a fitted effect of over 55% in size
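Chicken DT40 Tdp1-/- cells complemented with human TDP1, 400 cells/well, exposed to compounds plus 20 nM camptothecin for at least 48 h at 37 C; viability read as ATP content by CellTiter-Glo luminescence.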
TGFb SMAD3 inh – qHTS for Inhibitors of TGF-b; HepG2 CAGA-GFP TGF-b/SMAD3 reporter, GFP fluorescence, 18 h; TGF-beta stimulated, 500 pg/mL final; Potency, µM (doses to about 46.1 µM), actives largely listed as inhibitors; 410,000 compounds, 1.2% hits; note: nearly all actives have a fitted effect of over 65% in size
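HEPG2 CAGA-GFP, 1000 cells/well; 2 h settle, 37 C; cpd via pin tool; TGF-b 500 pg/mL final; 18 h, 37 C; GFP imaging ex488/em500-530; %Activity normalised to -TGF-b and +DMSO controls; CRC fit, curve class.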
Numbers stand for hits; – = inactive; ? = inconclusive; · = no result shown; [ ] = remark or other dose. Unless noted, calls come from the whole dose curve; as a rule, active = well fitted curve in the direction sought with a large enough effect; inconclusive = small, poorly fitted or top-dose-only effect, or another doubt; inactive = no such curve, though single readings can be large; an effect the other way counts as inactive or inconclusive.

SMILES	HepG2 viability	TDP1 inh	DT40 TDP1 no CPT	IL1B secr inh	DT40 TDP1 CPT	TGFb SMAD3 inh
CC(C)N1CCc2c(sc(NC(=O)c3nc4ccccc4s3)c2C(N)=O)C1	–	–	21µM	–	13µM	–
COc1ccc(N2CCN(C(=O)CCC(=O)N3CC(C)Oc4ccc(C)cc43)CC2)cc1 (configuration not stated)	–	·	?	–	?	–
CC(C)N(Cc1nc(-c2ccccc2)no1)C(=O)c1ccc([N+](=O)[O-])cc1	–	–	5.2µM	–	4.6µM	–
COc1cccc2cc(C(=O)NCCc3ccccc3)oc12	–	–	?	–	–	–
N#Cc1nc(Nc2ccc(F)cc2)nc(NC2CCCC2)n1	·	–	·	·	·	·
Cc1cccc(N2CCN(C(C(=O)NCc3ccccc3)c3ccc(F)cc3)CC2)c1C (configuration not stated)	·	·	20.6µM	–	23.1µM	·
COCCOC(=O)N1CCN(/[N+]([O-])=N/Oc2ccc([N+](=O)[O-])cc2[N+](=O)[O-])CC1	–	·	·	·	·	?
CC(C)(C)c1ccc(C(=O)N2CCC(NC(=O)c3ccccc3)CC2)cc1	–	·	?	–	15µM	–
COc1ccc(C(=O)NCCc2c[nH]c3ccc(OC)cc23)cc1	–	·	–	–	–	–
Cc1ccccc1C(=O)N(Cc1sccc1C)C1CCS(=O)(=O)C1 (configuration not stated)	–	–	–	·	–	·
CCOc1cc(C(=S)N2CCOCC2)cc(Br)c1OS(=O)(=O)c1ccccc1	–	·	23µM	–	?	–
CCOc1ccccc1CNC(=O)CCCN1C(=O)CCn2nc(-c3cccn3C)cc21	–	–	?	·	18µM	?
CCn1c(C(C)NC(C)=O)nc2ccccc21 (configuration not stated)	–	–	–	–	–	–
NC(=O)c1ccc(Nc2nc(C(N)COCc3ccccc3)cs2)cc1 (configuration not stated)	–	·	?	–	?	–
O=C(Nc1ccc(C(F)(F)F)cc1)N1CCN(C(=O)c2ccco2)CC1	–	–	–	–	–	–
CCCN(CC1CC1)c1nc(C)nc(Nc2c(Cl)cc(Cl)cc2Cl)c1Cl	–	–	?	–	?	–
COc1ccc(-n2nnnc2SCC(=O)NCCc2ccccc2)cc1	–	–	?	·	–	–
COc1ccc(NS(=O)(=O)c2cccc(C(=O)N3CCN(c4ccccc4O)CC3)c2)cc1	–	–[0.505 µM]	?	–	?	–
CNC(=O)C(=O)NCC(c1cccs1)S(=O)(=O)c1ccc(F)cc1 (configuration not stated)	–	–	–	–	–	–
CC(O)Cc1nsc(NC(=O)c2ccc(Br)o2)n1 (configuration not stated)	–	–	2.3µM	–	4.1µM	–
Cc1ccc(/C=C/S(=O)(=O)NCC(=O)OCC(=O)Nc2ccc(C(=O)N(C)C)cc2)cc1	–	–	–	–	–	–
O=C(CCS(=O)(=O)c1ccc(F)cc1)Nc1nc(-c2ccccn2)cs1	–	–	7.3µM	?	8.2µM	?
Cc1nn(Cc2ccc([N+](=O)[O-])cc2)c(=O)n1-c1ccccc1	–	–	–	–	–	–
O=C(Nn1c(COc2ccccc2)nc2ccccc2c1=O)C(Cl)(Cl)Cl	–	·	?	–	?	?
CCOC(=O)C1(Cc2ccccc2)CCN(Cc2csc(C(C)=O)c2)CC1	–	·	?	-60.5	–	–
SMILES	HepG2 viability	TDP1 inh	DT40 TDP1 no CPT	IL1B secr inh	DT40 TDP1 CPT	TGFb SMAD3 inh
CCCc1c(-c2ccc(F)cc2F)ncn1Cc1ccccc1OC	·	·	1.46µM	–	2.06µM	·
CCOC(=O)c1c(C)n(-c2ccccc2)c2ccc(OC(=O)c3ccccc3NC(=O)C(C)C)cc12	–	–[12.3 µM]	18.4µM	·	?	?
CC(=O)Nc1ccc(NC(=O)c2oc3c(c2C)-c2nn(Cc4ccccc4Cl)cc2CC3)cc1	–	–	18.4µM	·	8.2µM	–
CCN(CCO)c1ccc(NC(=S)Nc2cccc(S(=O)(=O)N(C)C)c2)cc1	–	–	?	–	–	–
O=C(/C=C/c1ccccc1[N+](=O)[O-])Nc1cccc(S(=O)(=O)NC2=NCCCCC2)c1	–	–	21µM	–	?	–
NC(=O)NN=C1CC2CC1C1C=CCC21 (configuration not stated)	–	·	–	–	–	–
COc1cccc(NC(=O)N2CCN(c3nc(-c4cccc(OC)c4)cs3)CC2)c1	–	·	5.17µM	–	5.17µM	?
CCOc1ccc(NCc2cccn2-c2nnc(N3CCC(C(=O)NCCCN4CCCCC4)CC3)s2)cc1	–	–	23.1µM	–	?	–
Cc1c2cnn(CC(=O)NC(C)C)c(=O)c2c(C)n1Cc1cccc(Cl)c1	–	–	?	·	–	–
NC(=NC(=O)c1ccccc1)N1CCN(C(c2ccccc2)c2ccccc2)CC1	–	·	?	–	20.6µM	–
CCCN1CCC(NCc2cn(C)nc2-c2ccc(Oc3ccccc3)cc2)CC1	1.26µM	–	4.61µM	–	5.17µM	?
Cc1ccccc1C(=O)Nc1nnc(SCC(=O)NCc2ccco2)s1	–	–	–	–	–	–
COC(=O)c1cn([C@@H]2C[C@@H](C(=O)Nc3cccc(SC)c3)N(C3CCCCCC3)C2)nn1	·	·	–	·	–[9.04 µM]	·
Cc1ccnc(NCn2nnc3ccccc32)c1	–	–	?	–	16µM	–
COc1ccc(C(=O)N/N=C/c2ccc(OC)c(COc3ccc(F)cc3)c2)cc1	–	–	?	–	?	–
COC(c1ccccc1)c1nnc(CCC(=O)N(C)CCOc2ccccc2)o1 (configuration not stated)	–	–	?	-59	–	–
Cc1ccc(C(=O)NCCN2C3=NC[C@H](C(C)C)N3C[C@H]2Cc2ccc(O)cc2)cc1Br	–	–	10µM	–	5.2µM	–
CCCCn1c(SCc2cccnc2)nc2c1c(=O)n(C)c(=O)n2C	–	–	16µM	–	13µM	–
Cc1ccc(C)c(N2CCN(C(=O)c3cc4c(=O)n(Cc5ccco5)ccc4nc3C)CC2)c1	–	–	16.4µM	·	?	?
COc1ccc(-c2nn(-c3ccccc3)cc2/C=C/C(=O)O)cc1[N+](=O)[O-]	–	–	23µM	–	?	–
OC(c1ccccc1)(C1CCCCC1)C(CN1CCOCC1)c1ccccc1 (configuration not stated)	–	·	23.1µM	–	18.4µM	?
